Results filed as inconclusive are left out. A call without a number means that no potency is given here. Values without a mark were called inactive. Active and inactive are the calls of the source. Unless noted, the call rests on the fitted dose curve; in most records, active means well fitted curve in the direction sought with a large enough effect; inconclusive means small, poorly fitted or top-dose-only effect, or another doubt; inactive means no such curve, though single readings can be large; an effect the other way counts as inactive or inconclusive.
Columns and labels:
[1] = target: Calcium and integrin-binding protein 1 (Homo sapiens) (UniProt Q99828); experiment: Primary qHTS for Identification of Calcium Integrin Binding Protein 1 (CIB1) Competitor (AID 1508620);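 further: GST tagged CIB1 binding a fluorescein labelled alphaIIb integrin peptide tracer; top concentration of the series differs between compounds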
Method in brief: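 Fluorescence polarization competition: CIB1-GST (1 uM final) preincubated with compound 15 min at room temperature, then FITC-labeled alphaIIb peptide (100 nM final) added for another 15 min. Polarization read at Ex 480/Em 540.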

[2] = target: Cytochrome P450 2C9 (Homo sapiens) (UniProt P11712); experiment: Cytochrome P450 family 2 subfamily C member 9 (CYP2C9) small molecule antagonists: luciferase biochemical (cell-free) qHTS assay (AID 1645842; active means well fitted curve in the direction sought with a large enough effect in the repeat runs; an effect the other way counts as inactive or inconclusive; further: nearly all actives have a fitted effect of over 55% in size; further: potency means the concentration at half of the fitted maximal effect)
Method in brief: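 P450-Glo CYP2C9 system: proluciferin substrate with enzyme in mix containing 0.4% BSA, 10 min at room temperature, then NADPH regeneration solution added and incubated 1 h at 37C. Detection reagent stopped reaction; luminescence read after 20 min as RLU.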

[3] = Primary qHTS for inhibitors of nuclear receptor binding SET domain protein 2 (NSD2) in an isogenic RCH-ACV NSD2 p.E1099K mutant (9B) (AID 1645876); further: nearly all actives have a fitted effect of over 70% in size; further: potency means the concentration at half of the fitted maximal effect
[4] = Primary qHTS for inhibitors of nuclear receptor binding SET domain protein 2 (NSD2) in an RCH-ACV wild type WT cells (2C) (AID 1645877); further: nearly all actives have a fitted effect of over 70% in size; further: potency means the concentration at half of the fitted maximal effect
[5] = target: N-terminal Xaa-Pro-Lys N-methyltransferase 1 (Homo sapiens) (UniProt Q9BV86); experiment: Confirmatory qHTS for Inhibitors of N-terminal methyltransferase 1 (NTMT1): MTaseGlo Assay (AID 1645874); further: nearly all actives have a fitted effect of over 65% in size; further: potency means the concentration at half of the fitted maximal effect
Method in brief: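 Enzyme mix (125 nM NTMT1, 100 uM SAM) + compound, 15 min RT; + 1 uM SPKRIA, 30 min RT, dark; MTase-Glo reagent 30 min, detection solution 30 min; luminescence. % inhibition vs no-enzyme/DMSO controls, 4-parameter Hill fit.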

Chain of Cytochrome P450 2C9 (Homo sapiens) (P11712 whole entry, looked up): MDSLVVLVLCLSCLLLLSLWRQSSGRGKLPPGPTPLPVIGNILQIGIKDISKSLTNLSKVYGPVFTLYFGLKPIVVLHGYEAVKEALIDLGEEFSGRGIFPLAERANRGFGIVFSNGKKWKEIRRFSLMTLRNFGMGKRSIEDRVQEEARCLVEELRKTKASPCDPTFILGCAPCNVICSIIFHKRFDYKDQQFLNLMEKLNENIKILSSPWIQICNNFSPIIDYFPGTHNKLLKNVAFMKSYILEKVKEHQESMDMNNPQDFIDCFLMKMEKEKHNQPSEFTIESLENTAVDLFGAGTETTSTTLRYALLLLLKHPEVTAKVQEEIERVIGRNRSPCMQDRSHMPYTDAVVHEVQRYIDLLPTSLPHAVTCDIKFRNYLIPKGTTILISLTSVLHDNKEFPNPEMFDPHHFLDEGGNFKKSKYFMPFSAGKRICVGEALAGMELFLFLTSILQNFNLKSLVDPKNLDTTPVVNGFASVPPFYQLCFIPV
Chain of N-terminal Xaa-Pro-Lys N-methyltransferase 1 (Homo sapiens) (Q9BV86 whole entry, looked up): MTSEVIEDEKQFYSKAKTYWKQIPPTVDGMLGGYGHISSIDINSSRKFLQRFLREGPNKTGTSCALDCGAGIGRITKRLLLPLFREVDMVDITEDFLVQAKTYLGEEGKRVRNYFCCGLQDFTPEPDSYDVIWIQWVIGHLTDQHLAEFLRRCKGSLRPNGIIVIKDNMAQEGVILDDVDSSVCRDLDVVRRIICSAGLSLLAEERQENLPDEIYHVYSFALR
Chain of Calcium and integrin-binding protein 1 (Homo sapiens) (Q99828 whole entry, looked up): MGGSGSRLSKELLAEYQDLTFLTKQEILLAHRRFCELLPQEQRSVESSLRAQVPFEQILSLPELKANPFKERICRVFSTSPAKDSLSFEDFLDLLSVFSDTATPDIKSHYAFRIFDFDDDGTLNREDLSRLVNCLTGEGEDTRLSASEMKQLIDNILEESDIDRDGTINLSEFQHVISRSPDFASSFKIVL

With `O=C(CC1CC(c2ccc(F)cc2F)=NO1)N1CCOCC1` (stereo unspecified) the Potency [1] was “inactive”, the Potency [2] was “inactive” and the Potency [3] was “inactive”. The Potency [4] was “inactive”.
In the case of `On1ncc(C2CCNCC2)c1-c1cccc(-c2ccccc2)c1`, the Potency [1] is reported as “inactive”, the Potency [2] is reported as “inactive” and the Potency [4] is reported as “inactive”.
In the case of `CN1CCN(C2=Nc3ccccc3Nc3ccc(O)cc32)CC1`, the Potency [1] is reported as “inactive”, the Potency [2] is reported as “inactive” and the Potency [3] is reported as “inactive”. For the same compound, the Potency [4] was “inactive”.
With `COc1cn(-c2ccc(-n3cccn3)cc2F)nc(-c2ccnn2-c2ccccc2)c1=O` the Potency [1] was “inactive”, the Potency [2] was 15.1 µM (active) and the Potency [3] was “inactive”. For the same compound, the Potency [4] was “inactive”.
For `O=C(NCCN1CCCC1)c1cc(-c2ccc(CN3CCOCC3)cc2)nc2ccc(F)cc12`, the Potency [1] was “inactive”, the Potency [5] was “inactive” and the Potency [3] was “inactive”. For the same compound, the Potency [4] was “inactive”.
In the case of `C=Cc1cc2oc(-c3ccc(O)c(F)c3)nc2cc1O`, the Potency [1] is reported as “inactive” and the Potency [5] is reported as 31.6 µM (active).
For `O=C(c1c2ccccc2cc2ccccc12)N1CCC(N2CCC[C@@H](C(=O)N3CCOCC3)C2)CC1`, the Potency [1] was “inactive”, the Potency [2] was “inactive” and the Potency [3] was “inactive”. The Potency [4] was “inactive”.
For `COC(=O)Cn1nc(-c2cccc(OC)c2)c2ccccc21`, the Potency [1] was “inactive”, the Potency [2] was 13.5 µM (active) and the Potency [3] was “inactive”. For the same compound, the Potency [4] was “inactive”.
For `NC(=O)[C@@H]1CC[C@H](c2ccc(OCc3ccccc3F)cc2)N1`, the Potency [1] was “inactive”, the Potency [2] was “inactive” and the Potency [3] was “inactive”. The Potency [4] was “inactive”.
In the case of `CC/C=C/C=C/C1(C)OC(CC(CO)OC)=CC1=O` (stereo unspecified), the Potency [1] is reported as “inactive” and the Potency [3] is reported as “inactive”.
For `Cc1cc(C(=O)N2Cc3cnn(C)c3Nc3ccccc32)ccc1CNC(=O)N1CCN(Cc2cc(O)cc(O)c2)CC1`, the Potency [1] was “inactive”, the Potency [2] was 2.39 µM (active) and the Potency [3] was “inactive”. For the same compound, the Potency [4] was “inactive”.
In the case of `O=C(Nc1cc(-c2ccccc2)nn1-c1ccccc1)c1ccc([N+](=O)[O-])cc1`, the Potency [1] is reported as “inactive”, the Potency [2] is reported as 1.51 µM (active) and the Potency [3] is reported as “inactive”. For the same compound, the Potency [4] was “inactive”.
With `COc1cccc(CNc2ccc(S(=O)(=O)Nc3nc4ccccc4s3)cc2)c1O` the Potency [1] was “inactive”, the Potency [2] was 6.74 µM (active) and the Potency [3] was “inactive”. The Potency [4] was “inactive”.
With `Cc1nnc(-c2sc(NC(=O)[C@H](C(C)C)n3c(=O)[nH]c4ccccc4c3=O)nc2C)o1` the Potency [1] was “inactive”, the Potency [2] was 9.52 µM (active) and the Potency [3] was “inactive”. For the same compound, the Potency [4] was “inactive”.
With `Cc1ccc(C)c(NC(=O)CNS(=O)(=O)c2ccc3[nH]c(=O)oc3c2)c1` the Potency [1] was “inactive”, the Potency [2] was “inactive” and the Potency [3] was “inactive”. For the same compound, the Potency [4] was “inactive”.
With `COc1ccc(CCc2nc3cc(-c4c(C)noc4C)ccc3n2C[C@H](C)N2CCOCC2)cc1Cl` the Potency [1] was “inactive”, the Potency [2] was 15.1 µM (active) and the Potency [3] was 3.65 µM (active). The Potency [4] was 2.58 µM (active).
In the case of `CS(=O)(=O)c1ccccc1N1CCN(c2nc3c(c(=O)[nH]2)CSCC3)CC1`, the Potency [1] is reported as “inactive”, the Potency [2] is reported as 8.49 µM (active) and the Potency [3] is reported as “inactive”. For the same compound, the Potency [4] was “inactive”.
With `CC(C)c1cc2c(c(O)c1O)[C@@]13CCCC(C)(C)C1[C@@H](O)[C@@H]2OC3=O` (stereo partly specified) the Potency [1] was “inactive” and the Potency [5] was “inactive”.
For `NC(=O)c1ccc(F)c2c1C[C@@H](N(C1CCC1)C1CCC1)CO2`, the Potency [1] was “inactive”, the Potency [2] was “inactive” and the Potency [3] was “inactive”. For the same compound, the Potency [4] was “inactive”.
With `C=CC1(C)CC=C2C(CCC3C(C)(C(=O)O)CCCC23C)C1` (stereo unspecified) the Potency [1] was “inactive” and the Potency [3] was “inactive”.
For `CN(C)C(=O)C(O)C(Cc1ccccc1)NC(=O)c1cc2cc(Cl)ccc2[nH]1` (stereo unspecified), the Potency [1] was “inactive”, the Potency [2] was 10.7 µM (active) and the Potency [3] was “inactive”. For the same compound, the Potency [4] was “inactive”.
In the case of `C=C1CCC2[C@@](C)(C(=O)O)CCC[C@@]2(C)[C@@H]1CCc1ccoc1` (stereo partly specified), the Potency [1] is reported as “inactive” and the Potency [3] is reported as “inactive”.
In the case of `O=C(O)c1ccnc2cc(-c3nc4ccccc4n3CCN3CCCCC3)sc12`, the Potency [1] is reported as “inactive”, the Potency [5] is reported as “inactive” and the Potency [3] is reported as “inactive”. The Potency [4] was “inactive”.
